Measurements taken from PubChem BioAssay AID1963318 (National Center for Advancing Translational Sciences (NCATS), 2024).
Out of some 1,300 compounds screened, about 100 (7.7%) were called active. Roughly 19% stayed inconclusive and do not appear here. Calls come from the whole dose curve; as a rule, active = well fitted activation curve with a large enough effect; inconclusive = small, poorly fitted or top-dose-only effect; inactive = no such curve, though single readings can be large or run the other way. Not all results are given here.

The compounds below were run against Luciferin 4-monooxygenase (Photinus pyralis) (UniProt P08659) (assay: Firefly luciferase (FLuc-C-HiBiT) SDR gain of signal screen - without ATP). Settings: Purified FLuc-C-HiBiT, Nano-Glo HiBiT luminescence, no ATP; series mostly up to 32.7 µM; activation (signal gain): at the top concentration.
Chain of Luciferin 4-monooxygenase (Photinus pyralis) (P08659 whole entry, looked up): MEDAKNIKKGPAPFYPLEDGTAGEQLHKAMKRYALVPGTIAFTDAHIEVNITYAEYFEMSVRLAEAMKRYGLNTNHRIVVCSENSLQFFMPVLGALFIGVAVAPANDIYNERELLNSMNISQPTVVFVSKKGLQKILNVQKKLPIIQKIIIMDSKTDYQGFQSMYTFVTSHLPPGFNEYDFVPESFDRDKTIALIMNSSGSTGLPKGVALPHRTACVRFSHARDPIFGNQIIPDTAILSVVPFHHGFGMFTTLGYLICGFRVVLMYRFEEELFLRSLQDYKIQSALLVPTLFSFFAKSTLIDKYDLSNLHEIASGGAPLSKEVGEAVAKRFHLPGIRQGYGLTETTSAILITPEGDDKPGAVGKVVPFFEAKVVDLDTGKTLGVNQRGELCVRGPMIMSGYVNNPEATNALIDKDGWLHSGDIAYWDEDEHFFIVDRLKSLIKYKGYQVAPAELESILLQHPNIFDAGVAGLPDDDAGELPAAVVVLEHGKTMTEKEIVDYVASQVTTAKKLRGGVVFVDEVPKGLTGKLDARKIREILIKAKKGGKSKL
From the text: PI: James Inglese Ph.D. National Center for Advancing Translational Sciences (NCATS), National Institute of Health (NIH), Maryland Discovery and optimization of novel protein-binding ligands underlies many of the methods and applications of biology, drug discovery, clinical diagnostics, and environmental toxicology. Assays for detecting the interaction of, for example, a molecule with a macromolecular target also referred to here as the target of interest (TOI) is dependent on a compatible output technology. Depending on the nature and knowledge surrounding the TOI, whether a receptor, enzyme, regulatory subunit or scaffold, or a sequence-defined nucleic acid folded into a complex tertiary structure, assay strategies can vary widely. Here we exploit ligand-biased changes in the structural dynamics of the target protein to control reporter alpha complementation allowing a non-competitive, non-functional, non-separation measure of ligand-target interaction. […] Secondly, we show the specificity and sensitivity of the SDR for the Abelson tyrosine kinase (ABL1) compared to the serine/threonine protein kinase A, using an enriched chemical library of 128 compounds selected, in part, for activity annotated with ABL1 kinase activity using the Pharos database (3). References: (1) A. S. Dixon et al., NanoLuc Complementation Reporter Optimized for Accurate Measurement of Protein Interactions in Cells. ACS Chem Biol 11, 400-408 (2016). […] Chemistry & Biology, 19, 1060 - 1072 (2012). (3) K. J. Kelleher et al., Pharos 2023: an integrated resource for the understudied human proteome. Nucleic Acids Res 51, D1405-D1416 (2023).
1. Reagent. Dispense 4 uL FLuc-C-HiBiT enzyme-buffer solution per well at a final enzyme concentration of 10 nM with or without 10 uM ATP into columns 2-48 of white, solid bottom medium bind 1536-well plates (Greiner Bio-One) by BioRaptr 2. Dispense respective buffer without enzyme at 4 uL/well in column 1 of assay plates. 2. Compounds. Library compounds and PTC124 control added at 23 nL per well, transfer by Pin Tool. 3. Incubation. Incubate enzyme and compounds at room temperature for >30 min, protect from light. 4. Reagent. (SDR assay) Add 3 uL/well of Nano-Glo HiBiT reagent (Promega) to assay plates for SDR assay without ATP. 5. Incubation. Incubate enzyme and substrate or detection reagent at room temperature for 5-10 min, protect from light. 6. Detector. HiBiT SDR assay measured using CCD-based camera (ViewLux) with settings as follows: Exposure, 1 sec; Gain, High; Speed, Slow; Binning, 2X. REFERENCES: Inglese J, Shamu CE and Guy RK, Reporting data from high throughput screening of small molecule libraries, Nature Chemical Biology, 2007, 3(8): 438-441. doi.org/10.1038/nchembio0807-438.
Note: nearly all actives have a fitted effect of over 55% in size.
Potency is the fitted concentration of half-maximal effect.

Activation (signal gain), inactive:
Fc1ccc(Nc2nc(-c3ccccc3F)no2)cc1 22%
O=C([C@@H]1C[C@@H](O)[C@H](O)[C@@H]2NC(=S)N(c3ccc(OC(F)(F)F)cc3)[C@@H]21)N1CCCCC1 18.3%
Cn1ccnc1CN1CCc2nc(C(=O)Nc3ccccc3)oc2CC1 18.4% [at 49.3 µM]
Cc1ccc(C2Cn3nnc(C(=O)N4CCC(C(=O)NCCc5ccccc5)CC4)c3CO2)cc1 (centres undefined) 9.42%
CC(=O)c1ccc(NC(=O)CSc2nnc(NC(=O)Nc3ccccc3)s2)cc1 19.1%
CCNC(=O)C1C(c2cccc(NC(=O)c3ccc(OC)cc3)c2)OC(=O)N1Cc1ccc(C)cc1 (centres undefined) 19.8%
CNc1nc(C(=O)NCc2ccc3[nH]c(-c4ccc(F)cc4)c(C)c3c2)cs1 13.1%
COc1cc(F)ccc1-c1ccc(COc2ccc3c(cnn3CCC(=O)O)c2)cc1 10.6% [at 49.3 µM]
Cc1nnn2c(C(=O)NC3CC3)cccc12 15.7% [at 65.7 µM]
CN1c2cc(C(=O)Nc3ccccc3)ccc2C(=O)N2CCCCCC21 (centres undefined) 17%
O=C(Nc1ccccc1)c1nc2c(o1)CCN(Cc1cccc(Cl)c1)CC2 18.4% [at 49.3 µM]
OC1(CN2CCCCC2)CCN(c2nc3ccccc3s2)C1 (centres undefined) 16%
CCc1cccc(NC(=O)c2cc(-c3ccccc3)n[nH]2)c1 25.8%
Cc1cc2nn(-c3ccc(Cl)cc3)nc2cc1NC(=O)C(C)C 17.2%
Cc1nn(-c2ccc(C(C)C)cc2)c(C)c1[C@@H]1C=C[C@@H](NC(=S)NCC(C)C)C1 13.7% [at 49.3 µM]
CCOC(=O)C1CCN(C(=O)c2cccc3c2CCN3C(=O)Nc2ccccc2)CC1 16.3%
Cc1nn(-c2ccc(C(C)C)cc2)c(C)c1[C@@H]1C=C[C@@H](NC(=O)Nc2ccccc2)C1 14.5% [at 49.3 µM]
Oc1ccc(-c2nc(C3CC3)nc3c2CCN(Cc2cccc(F)c2)CC3)cc1 9.06%
CC(=O)Nc1ccc(NC(=O)CCCc2nc(-c3ccc(C(C)(C)C)cc3)no2)cc1 24.7%
O=C(COc1ccc(Cl)cc1)Nc1ccc(-c2nc3cc(Cl)ccc3o2)c(O)c1 11.7%
COc1cccc(-c2nc3ccc(-c4ccc5c(c4)OCO5)cc3o2)c1OC 24.4%
Cc1cccc(C(=O)Nc2ccc(-c3nc4ccccc4s3)c(C)c2)c1 21.9%
Cc1cccc(-c2cccc(NC(=O)C3CCCN(C(=O)CC(F)(F)F)C3)c2)c1 (centres undefined) 12.4%
COc1ccccc1OC1(C(=O)O)CCN(c2ncnc3nc[nH]c23)CC1 11.8%
OCCN1CCN(c2nc(N3CCCCC3)c3cnn(-c4ccc(Cl)cc4)c3n2)CC1 11.8%
COc1ccc(-c2cc(N3CCCC(NC(=O)c4ccsc4)C3)n[nH]2)cc1 (centres undefined) 19.3%
Oc1cccc(-c2cc3c(cn2)CN(Cc2cccnc2)CCN3)c1 18.1% [at 49.3 µM]
CN1CCN(C[C@@H]2CN(C(=O)CCCc3ccccc3)C[C@@H]2CO)CC1 8.6%
O=C(NCC1CC1)C1CCN(C(=O)c2ncn3c2COC(c2ccccc2)C3)CC1 (centres undefined) 12.6%
Cc1nn(-c2ccc(C(C)(C)C)cc2)c(C)c1[C@@H]1C=C[C@@H](NC(=O)c2ccco2)C1 9.96% [at 49.3 µM]
Cc1ccc(-c2nnc(SCc3ccccc3C)o2)cc1 13.5%
OCc1cccc(-c2cc3c(cn2)CN(Cc2ccccc2)CCN3)c1 19.2% [at 49.3 µM]
Cc1ccc(-n2ncc3c(N4CCC(C(N)=O)CC4)ncnc32)cc1 15.7%
O=C(CSc1ccc(F)cc1)Nc1ccccc1-c1nc2ccccc2s1 10.6%
Cc1ccc(C(=O)Nc2ccc(-c3nc4ccccc4s3)c(O)c2)cc1 15.8%
Cc1ccc2cc(CN3CCN(CC(N)=O)CC3)c(-c3cccs3)nc2c1 17.7%
Cc1ccc(-c2nc(C(=O)N(C)Cc3ccccc3)no2)cc1 13.1%
C[S+](=O)([O-])CCn1ncc2cc(OCc3cccc(-c4ccccc4)c3)ccc21 15.9% [at 49.3 µM]
COc1ccc(-c2nc3ccccc3s2)cc1NC(=O)COc1ccccc1C 7.67%
CC(=O)Oc1ccccc1C(=O)Nc1ccc(-c2nc3ccc(C)cc3s2)cc1 20.9%
O=C(/C=C/c1ccccc1)Nc1cc(-c2nc3cc(Cl)ccc3o2)ccc1Cl 14.8%
Cc1ccc(Cl)cc1-n1ncc2c(N3CCC(C(N)=O)CC3)ncnc21 12%
O=C(CCCc1ccccc1)N1CCC2(CC1)CC(O)CCO2 (centres undefined) 21.2%
O=C(NCc1ccc(F)c(Cl)c1)C1CCN(C(=O)c2ncn3c2COC(c2ccccc2)C3)CC1 (centres undefined) 12%
Cc1cc(C)n(CCC(=O)N2CCC(Cc3noc(C4CC4)n3)C2)n1 (centres undefined) 9.71%
COc1ccc(CC(=O)Nc2ccc(-c3nc4ccccc4s3)c(C)c2)cc1 11.5%
Cc1ccc(Nc2c(-c3ccc(N(C)C)cc3)nc3nc[nH]n23)cc1 18.3%
O=C(NCc1ccccc1)C1CCN(C(=O)c2ncn3c2COC(c2ccccc2)C3)CC1 (centres undefined) 16.6%
CC(C)C(=O)Nc1cc(-c2nc3ccccc3s2)ccc1Cl 11.7%
CC(=O)c1nn(-c2ccc(OC(F)(F)F)cc2)nc1Nc1ccccc1 14.5%
O=C(NC1CCN(c2cc(-c3ccc(F)cc3)[nH]n2)C1)c1cc2ccccc2[nH]1 (centres undefined) 18.6%
Cc1nn(-c2ccc(C(C)C)cc2)c(C)c1[C@@H]1C=C[C@@H](NC(=O)CC2(CC(=O)O)CCCC2)C1 15.4%

Potency, active:
COc1ccc(C)cc1NC(=O)Nc1cccc(-c2ccc(N3CCCCC3)nn2)c1 8.81 µM
OCC1CCCN(c2ncnc3c2cnn3-c2ccccc2)C1 (centres undefined) 1.76 µM
